Screening results (PubChem BioAssay)
hgDAF-12 ag: agonists of H. glycines DAF-12 nuclear receptor; HEK293 GAL4-hgDAF12 UAS-luciferase reporter, agonist luminescence; normalized to butyrate control; activation, % at 6.8 µM; actives 1.8% (n = 370,000); AID 687014;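 active means activation above a cutoff set at the mean of all screened compounds plus 3 SD, cut at about 10% in these data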;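 further: 0% = DMSO wells and 100% = sodium butyrate wells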
DAX1 inh-1: inhibitors of human orphan nuclear receptor DAX1 (NR0B1) | actives 0.99% (n = 340,000) | AID 504766 | P51843 | inhibition, % at 6.75 µM | HEK293 Gal4-DAX1 luciferase reporter, luminescence;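 active means inhibition above the mean over all tested compounds plus 3 SD, cut at about 4.2% in these data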;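 further: 0% = DAX1-transfected cells with DMSO and 100% = empty-vector control cells with DMSO; inhibition shows as a rise in luminescence from relieved DAX1 repression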
Target sequence (P51843 207-470 limits assumed): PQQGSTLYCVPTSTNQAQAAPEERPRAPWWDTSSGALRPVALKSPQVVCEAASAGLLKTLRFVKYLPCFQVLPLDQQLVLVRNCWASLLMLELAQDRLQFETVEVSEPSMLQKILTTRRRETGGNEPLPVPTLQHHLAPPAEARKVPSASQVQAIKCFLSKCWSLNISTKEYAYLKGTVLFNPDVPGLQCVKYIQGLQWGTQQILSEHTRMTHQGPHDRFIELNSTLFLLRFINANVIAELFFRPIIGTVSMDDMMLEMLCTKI
hcDAF-12 act: activates DAF-12 receptor from parasite H. contortus. HEK293 hcDAF-12 lit1-tk-luc reporter, luminescence; 0% DMSO, 100% Δ7-dafachronic acid. activation, % at 6.8 µM. actives 1.4% (n = 370,000);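 active means activation above the mean of all tested compounds plus 3 SD, cut at about 5.5% in these data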;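 further: 100% = response to 3 µM Δ7-dafachronic acid high control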
DAX1 inh-2: inhibitors of DAX1 repression of SF-1 activated StAR promoter; HEK293T StAR-luciferase reporter, SF-1/DAX-1 repression relief; inhibition, % at 6.8 µM; actives 1.1% (n = 370,000);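 active means inhibition above the mean over all tested compounds plus 3 SD, cut at about 3.6% in these data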;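 further: 0% = DAX-1 cells with DMSO and 100% = cells lacking DAX-1 with DMSO; higher inhibition means more luminescence from relief of DAX-1 repression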
ssDAF12 agonist: S. stercoralis DAF-12 activation, primary screen | activation, % at 6.8 µM | AID 652126 | actives 1% (n = 370,000) | HEK293 ssDAF-12/GRIP1 lit1-tk-luc reporter, luminescence; % of 3 µM dafachronic acid response;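 active means activation above the mean over all tested compounds plus 3 SD, cut at about 0.9% in these data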;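 further: 0% = DMSO-only wells and 100% = 3 µM delta7-dafachronic acid wells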
hgDAF12 ag: confirmation of H. glycines DAF-12 agonists; actives 80% (n = 3,300); activation, % at 6.8 µM; shares compounds with hgDAF-12 ag; HEK293 GAL4-hgDAF12 luciferase reporter, agonist mode; percent of butyrate response;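 active means mean activation over triplicate wells above the hit cutoff derived from the earlier primary screen, cut at about 11% in these data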;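 further: 0% = DMSO low control and 100% = 2 mM sodium butyrate high control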
LXR ag 2: counter-screen for DAF-12 agonists: agonists of human LXR-beta; shares compounds with hgDAF-12 ag; 3,300 tested, under 10 active; HEK293 Gal4-LXR luciferase reporter, 24 h; AID 743051; activation, % at 6.8 µM;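 active means mean activation of the triplicate above a set limit carried over from the primary screen, none filed active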
Starred values were filed as active, the others as inactive; / = no result given. Most compounds without a hit are left out; they make up all but 4.1% or so of the library.

SMILES	hgDAF-12 ag	DAX1 inh-1	hcDAF-12 act	DAX1 inh-2	ssDAF12 agonist	hgDAF12 ag	LXR ag 2
O=C(N/N=C/c1ccc(N2CCOCC2)cc1)c1cccs1	20*	1	3	4.4*	-1	14*	1
COc1cc(/C=N/NC(=O)CCC(=O)Nc2ccc(F)cc2)ccc1O	24*	1	0	0	-1	0	0
CC1CCCCN1CCCNC(=O)c1ccc2nc(N3CCCCC3)sc2c1 (stereo not given)	14*	1	3	4.0*	1.4*	12*	0
COCC1CCN(C(=O)c2cc(COc3ccc4c(c3)CCCC4)on2)C1 (stereo not given)	-1	-1	-2	-1	-1	/	/
Cc1ccccc1NC(=O)N1CCCC(c2nc(-c3ccc(F)cc3)no2)C1 (stereo not given)	3	0	-1	1	-2	/	/
COc1cc2c(c(OC)c1OC)-c1ccc(OC)c(=O)cc1C(NC(C)=O)CC2 (stereo not given)	-6	2	0	1	0	/	/
CSc1nc2ccc(NC(=O)c3ccco3)cc2s1	18*	2	4	2	-1	11*	1
O=C(Cc1ccccc1)N/N=C/c1ccc2c(c1)OCO2	16*	/	4	1	-1	12*	0
Nc1nc(N)nc(-c2ccc(Cl)c(Cl)c2)n1	21*	4	0	1	-1	18*	1
Fc1ccc(OCc2nc(-c3cccs3)no2)cc1	16*	3	3	3	0	12*	0
CCSc1nnc(NC(=O)C2CCCCC2C(=O)O)s1 (stereo not given)	-2	-1	0	0	-1	/	/
O=[N+]([O-])c1cccn2cc(-c3ccc(Br)cc3)nc12	4	0	4	2	0	/	/
O=C(CN1C(=O)CCSc2ccccc21)Nc1ccc(Cl)cc1	-3	/	1	-1	-1	/	/
Clc1ccc(-c2cc3nc(NCc4cccc(Cl)c4)ccn3n2)cc1	14*	/	4	3.9*	0	17*	1
O=C(O)CC1=C(Nc2ccccc2)C(=O)N(c2ccccc2)C1c1ccc(F)cc1 (stereo not given)	18*	0	3	2	-1	11*	0
NC(=O)C1CCN(c2nc(-c3ccc(Oc4ccccc4)cc3)cs2)CC1	2	/	0	/	-2	/	/
C[C@@H]1CN(S(=O)(=O)C(C)(C)C)[C@H](CCO)/C1=C\CCO	-4	/	-1	-3	-2	/	/
COC(=O)[C@]12C[C@H](CC(=O)NCc3cccc4ccccc34)C(=O)N(CCC3=CCCCC3)C1=C[C@H](C(C)C)O[C@@H]2C1CC1	-3	/	0	0	-1	/	/
CC(C)CC1O[C@@H](C)[C@@H]2CN3CCc4c([nH]c5ccccc45)[C@@H]3C[C@@H]2N1C (stereo not given in full)	-6	/	5	1	0	/	/
Cc1[nH]nc(N)c1N=Nc1ccc(Br)cc1	6	/	1	1	-1	/	/
S=C1NC2=C(CCCC2=C2SCCCS2)C(c2ccccc2)N1 (stereo not given)	-3	-1	-1	0	-1	/	/
Cc1nc2ccc(NC(=O)CSc3ccccc3)cc2s1	13*	0	3	3	0	17*	1
CCOc1ccc(C(=O)Nc2cc(C)on2)cc1	14*	0	2	2	-1	14*	1
CCOC(=O)CN1CCCc2nc(C)c(C)cc21	1	/	1	0	-1	/	/
Cc1ccc2nc(-c3ccc(N4C(=N)SC5CS(=O)(=O)CC54)cc3)sc2c1 (stereo not given)	14*	1	2	1	0	13*	0
SMILES	hgDAF-12 ag	DAX1 inh-1	hcDAF-12 act	DAX1 inh-2	ssDAF12 agonist	hgDAF12 ag	LXR ag 2
Cc1ccc(C(=O)Nc2nnc(SCC(=O)N3CCCc4ccccc43)s2)cc1	14*	-2	4	4.2*	1	9	1
CC(C)(C)N(Cc1cn(Cc2ccccc2)nn1)S(=O)(=O)c1ccc(F)cc1Br	4	/	-2	0	-1	/	/
C[C@H]1[C@@H](C(=O)N2CCCC2)CC(=O)/C(=N/OCc2ccccc2)C[C@@H]1c1ccccc1	0	/	0	0	-1	/	/
CC(c1ccc(NC(=O)OC(C)(C)C)cc1)c1cn(C)c2ccccc12 (stereo not given)	14*	/	5.7*	3	0	9	0
COc1ccc(/C=N/Nc2ncc(Br)cn2)c(OC)c1	16*	3	1	2	0	15*	1
CCOC(=O)CSc1nc(-c2ccncc2)ccc1C#N	17*	2	4	3	0.9*	16*	1
COc1ccc(/C=C/C(=O)Nc2ccccc2C(=O)N2CCCC2)cc1	0	0	0	1	-2	/	/
CC(=O)c1ccc(-c2cnc3c(NC=O)cc(-c4ccc(N5CCN(C)CC5)cc4)cn23)cc1	17*	/	2	1	0	10	0
Cc1ccc(-n2ncc3c(=O)n(CC(N)=O)cnc32)cc1C	3	1	3	0	-1	/	/
Nc1c(-c2ccc(Cl)cc2)cnc2c(-c3ccccc3)cnn12	14*	7.8*	3	2	0	12*	1
C=CCNCCCCOc1ccc(OCc2ccccc2)cc1	15*	1	3	3	-1	17*	1
O=C(NN=Cc1cccc(OCc2ccccc2)c1)c1cc(-c2ccc(Cl)cc2)n[nH]1	3	/	-1	0	-1	/	/
CSc1nc(-c2ccc(N(C)C)cc2)c(C#N)c(=O)n1C	14*	1	2	2	0	6	0
C/C(=N/OCc1ccc(Br)cc1)c1ccccn1	23*	2	5	3.7*	0	22*	1
O=C(/C=C/c1ccccc1)N1CCC(c2ccccc2)C1 (stereo not given)	13*	1	3	3	-1	16*	1
O=C(c1cnn(-c2cccc(F)c2)c1)c1ccccc1O	15*	5.0*	3	2	1	16*	1
N#CCCCc1cn(-c2nc3ccccc3s2)nn1	14*	/	2	4.0*	1	13*	0
O=C(Nc1ccc(O)cc1)c1c(O)c2c([nH]c1=O)CCCC2	14*	1	5	3.7*	1	13*	1
O=C(CNc1ccccc1)N/N=C/c1ccc2c(c1)OCO2	0	-1	0	0	-1	/	/
O=C(/C=C/c1ccccc1[N+](=O)[O-])Nc1ccccc1	18*	6.7*	6	4.0*	0	16*	1
O=C(N/N=C/c1cccc([N+](=O)[O-])c1)c1ccc2c(c1)OCCO2	16*	1	3	2	0	12*	1
